HSF1 inh: HSF1 inhibition; NIH3T3-HGL HSE-luciferase, MG132-induced, luminescence 8 h; stronger effect = lower value; activity change, negative = inhibition, % at 7.5 µM (by protocol); 300,000 tested, 0.77% active; AID 2098;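 active = more than half of replicate wells show activity change below -50%, luminescence cut by over half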;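 note: luciferase reports HSF-1 transcriptional activity via heat shock element; 0% = median of DMSO wells and -100% = zero luminescence signal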
NPR2 activator: GC-B (human) receptor activation. P20594. HEK293-GC-B cells, CNP EC30, cGMP TR-FRET; 0% at EC30 CNP, 100% saturating CNP. activation, % at 10 µM. 370,000 tested, 0.11% active. AID 1920062;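 active = activation at 10 µM reaching about 35% in either raw or pattern-adjusted values, limit read from the data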
HSF-1 act: increases HSF-1 driven luciferase reporter signal; 300,000 tested, 1.7% active; NIH3T3-HGL HSF-1 luciferase reporter, MG132, 8 h; 100% = twice DMSO control signal; activation, % at 9 µM;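 active = mean replicate activation of at least 50% with a set share of replicates each reaching 50%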;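 note: 0% = median of the neutral control wells and 100% = twice that signal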
GC-A act: GC-A (human) enzyme activation; P16066; HEK293 GC-A cells, cGMP TR-FRET, EC30 ANP; 0% at EC30 ANP, 100% saturating ANP; activation, % at 10 µM; 370,000 tested, 0.14% active; in the data active = activation above about 40%
Target sequence (P16066 whole entry, looked up): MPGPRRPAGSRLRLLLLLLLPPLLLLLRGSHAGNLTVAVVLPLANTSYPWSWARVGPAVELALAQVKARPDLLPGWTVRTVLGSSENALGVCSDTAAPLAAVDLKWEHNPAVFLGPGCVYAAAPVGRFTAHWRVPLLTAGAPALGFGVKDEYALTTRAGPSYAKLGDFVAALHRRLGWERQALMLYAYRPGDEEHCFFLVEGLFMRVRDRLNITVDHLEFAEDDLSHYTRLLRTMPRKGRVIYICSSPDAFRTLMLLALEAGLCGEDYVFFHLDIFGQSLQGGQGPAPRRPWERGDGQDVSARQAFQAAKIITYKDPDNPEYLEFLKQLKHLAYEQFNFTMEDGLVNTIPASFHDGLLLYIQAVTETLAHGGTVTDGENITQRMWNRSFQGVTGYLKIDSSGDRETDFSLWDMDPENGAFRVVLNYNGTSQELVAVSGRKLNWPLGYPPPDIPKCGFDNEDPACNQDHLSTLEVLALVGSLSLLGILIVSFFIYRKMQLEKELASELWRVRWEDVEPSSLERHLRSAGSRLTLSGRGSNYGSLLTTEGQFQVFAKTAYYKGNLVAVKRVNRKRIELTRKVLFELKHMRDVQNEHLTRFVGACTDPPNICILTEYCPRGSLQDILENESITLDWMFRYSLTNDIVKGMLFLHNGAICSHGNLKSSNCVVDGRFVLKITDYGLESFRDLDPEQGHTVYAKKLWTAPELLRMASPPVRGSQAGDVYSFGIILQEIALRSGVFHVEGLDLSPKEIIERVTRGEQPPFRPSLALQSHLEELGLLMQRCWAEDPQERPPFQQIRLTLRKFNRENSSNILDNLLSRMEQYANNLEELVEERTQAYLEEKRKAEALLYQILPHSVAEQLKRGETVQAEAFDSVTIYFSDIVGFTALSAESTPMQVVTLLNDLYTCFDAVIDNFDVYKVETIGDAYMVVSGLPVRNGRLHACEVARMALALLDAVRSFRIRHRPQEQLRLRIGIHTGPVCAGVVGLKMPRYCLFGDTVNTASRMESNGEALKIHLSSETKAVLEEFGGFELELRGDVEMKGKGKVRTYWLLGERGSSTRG
DYRK1A inh: inhibitors of rat Dyrk1A kinase; Q63470; AID 504441; 310,000 tested, 0.43% active; ADP-Glo luminescence, NFATc1 peptide; inhibition, % at 12.5 µM; in the data active = inhibition above about 50%;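 note: plate controls were vehicle with enzyme for no effect and no enzyme for full effect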
aDG glyco up: increases alpha dystroglycan glycosylation. Pro5-aDG cells, alpha-DG glycosylation AlphaScreen (IIH6); 0% Pro5, 100% B10-LARGE cell signal. activation, % at 10 µM. 360,000 tested, 0.22% active;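 active = activation of at least 8% versus controls, or a plate z-score of at least 8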;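 note: Pro5 are CHO cells carrying HIG-tagged alpha-DG that lacks glycosylation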
Starred values were filed as active, the others as inactive; u = inconclusive; x = not tested or not shown. Shown are actives, neighbours in structure and some others; about 2.5% of the full set was active somewhere.

SMILES | HSF1 inh | NPR2 activator | HSF-1 act | GC-A act | DYRK1A inh | aDG glyco up
CCOC(=O)CSc1nnc(CNC(=O)c2ccc(S(=O)(=O)N3CCCCC3)cc2)n1C | x | 3 | x | 1 | -4 | 0
O=C(Nc1ccc(F)cc1)N1CCCCCC1 | 5 | 0 | 7 | 2 | -1 | 0
COc1ccc(C(CNC(=S)NCc2ccccc2)N2CCCC2)cc1 (stereo unspecified) | 6 | -7 | -4 | 2 | x | 0
S=C(c1ccc(-c2ccccc2Cl)o1)N1CCOCC1 | 29 | x | 43 | x | -5 | 0
CC(=O)Nc1ccc(OCc2nnc(-c3ccc(Cl)cc3)o2)cc1 | 44 | -1 | 65* | -6 | -2 | 1
CC(C)c1ccc(C2NC(=O)c3ccccc3O2)cc1 (stereo unspecified) | 35 | -4 | 71* | 0 | -4 | 0
C/C=C/c1ccc(OCC(=O)O)c(OC)c1 | -3 | 2 | 2 | -2 | -3 | 0
COC(=O)c1ccc(N2C(c3ccsc3)=Cc3cc4c(cc3C2CC(=O)c2ccco2)OCO4)cc1 (stereo unspecified) | x | -3 | x | -1 | x | 0
COc1ccc(C(=O)Nn2c(SCC(=O)NCC3CCCO3)nc3ccccc3c2=O)cc1 (stereo unspecified) | -66* | 3 | -68 | 2 | 4 | 0
Cc1cc(C)n(-c2nc(NCCN(C)C)c3c4c(sc3n2)COC(C)(C)C4)n1 | -2 | -8 | 26 | -4 | x | 1
O=C(Nc1ccccc1)C1=C(O)CC(c2ccco2)CC1=Nc1ccccc1 (stereo unspecified) | -7 | -4 | -9 | -6 | 1 | 2
O=C(NCC(=O)N1CCCC1)c1ccc(Br)o1 | -5 | 2 | 13 | -2 | 1 | 0
S=c1nc(C2COc3ccccc3O2)[nH][nH]1 (stereo unspecified) | -6 | -1 | -4 | 3 | -3 | 0
CC(C)(C)c1cnnn1-c1ccc(C(=O)CCl)cc1 | -57* | -8 | -67 | 7 | 6 | 0
COc1cccc(C2CC3(CC(C)(C)NC(=S)N3)Oc3cc(O)ccc32)c1 (stereo unspecified) | 16 | -3 | 19 | 56* | -10 | 0
O=C(CSc1ccccc1)N1CCc2ccccc21 | 43 | 1 | 59* | -1 | 2 | 0
O=[N+]([O-])c1c(NCCCO)cc(Sc2ccc(Cl)cc2)c2nonc12 | 164 | -4 | u | 13 | -4 | -1
COc1ccc(NC(=O)n2ncc3c(C)cccc32)cc1OC | 30 | -7 | 53* | -5 | 13 | 0
O=C(c1ccc2c(Cl)c3c(nc2c1)CCCC3)N1CCC(N2CCCCC2)CC1 | 55 | -1 | u | 0 | 6 | 1
COC(=O)c1ccccc1N=Nc1c(C)n[nH]c1C | -4 | -5 | 3 | -1 | x | 0
Cc1ccccc1C(=O)NC(=S)Nc1ccccc1C(=O)O | 3 | -2 | 9 | 2 | 0 | 0
Cc1ccccc1Oc1nc(-c2ccccn2)nc2ccccc12 | 12 | -7 | 23 | -15 | 11 | 2.1*
Cc1ccc(CNC(=S)Nc2ccc(OC(F)F)cc2C)cc1 | 3 | 1 | -7 | -3 | -1 | 0
O=C(CSc1c2c(nc3cc(Cl)ccc13)CCCC2)NCCCN1CCOCC1 | 141 | 3 | 189* | -4 | 10 | 0
O=C(/C=C/c1c[nH]c2ccccc12)c1ccccc1 | 35 | -7 | 47 | 2 | 5 | 0
SMILES | HSF1 inh | NPR2 activator | HSF-1 act | GC-A act | DYRK1A inh | aDG glyco up
Cc1cccc2cc(CN(Cc3ccco3)C(c3nnnn3CCc3ccccc3)C(C)C)c(=O)[nH]c12 (stereo unspecified) | 138 | -6 | 198* | -10 | 1 | 0
COc1ccc(C)cc1-n1c(=O)c2ccccc2c2ccccc2c1=O | 236 | -18 | 315* | -57 | x | 0
Cc1ccc2nc(Cl)c(/C=C/C(=O)c3ccco3)cc2c1 | 30 | -18 | 47 | -14 | 1 | 0
CCOC(=O)CCC(NC(=O)c1ccccc1C(=O)NC(CCC(=O)OCC)C(=O)OCC)C(=O)OCC (stereo unspecified) | 1 | 2 | 10 | -1 | -3 | 0
C/C(CC(=O)Nc1ccc(C)c(Cl)c1)=N\NC(=O)c1ccccn1 | 136 | 3 | 206* | 2 | -4 | 0
OC(CNCC#Cc1ccccc1)c1ccccc1 (stereo unspecified) | -1 | 5 | -7 | 4 | 13 | 0
COc1cccc(CSc2nc3ccccc3[nH]2)c1 | 63 | -5 | 112* | -3 | -62 | 1
COc1cc(C(=O)N2C[C@H]3CC[C@H]2C3)ccc1OC1CCN(C(C)=O)CC1 | -1 | -8 | 4 | -2 | 5 | 0
CC(C)(C)c1ccc(Cn2c(=O)cnc3ccccc32)cc1 | -70* | -5 | -69 | -3 | 1 | 0
CCc1ccc(S(=O)(=O)Nc2nnc(N)s2)cc1 | 1 | 11 | 21 | -1 | -3 | 0
O=C(COc1ccc(F)cc1)Nc1c(C(=O)N2CCC(N3CCCCC3)CC2)oc2ccccc12 | -4 | 0 | -7 | 4 | 4 | 0
CN(C)c1ccc(C2Nc3ccccc3C(=O)N2CCCN2CCOCC2)cc1 (stereo unspecified) | -68* | -9 | -74 | -3 | 2 | 0
Cc1cccc(NC(=O)CN2C(=O)CCSc3ccccc32)c1C | x | -21 | x | -17 | x | x
O=C(Sc1cccc2cccnc12)c1ccccc1Br | 138 | 7 | 207* | 10 | 3 | 0
Cn1c(=S)c2[nH]c(SCCC(C)(C)C)nc2n(C)c1=O | x | 50* | x | 44* | x | 0
COc1ccc2c(Cl)c(-c3nnc(SCC(N)=O)n3C)sc2c1 | 0 | -4 | 1 | 6 | 18 | 1
Cc1ccc(C(=O)NCc2ccc3c(c2)OCO3)c(Cl)c1 | x | 1 | x | 4 | x | 0
CCOC(=O)c1ccc(N=Nc2c(C)[nH]n(-c3ccccc3)c2=O)cc1 | -10 | -3 | 2 | 2 | x | 0
C=CC[C@H](CC(=O)NCCO)C(=O)NC[C@@H](OC(=O)[C@@H](CC=C)CC(=O)OC(C)(C)C)c1ccccc1 | x | 69* | x | -8 | x | 0
C=CCNC(=O)C1CCN(C(=O)c2ccc(-c3ccccc3)cc2)CC1 | -3 | -3 | -3 | 1 | -2 | 0
CC(Oc1ccc(Cl)cc1Cl)c1nc(-c2ccccn2)no1 (stereo unspecified) | 53 | -2 | 76* | 18 | -3 | 0

Screening data as filed in PubChem BioAssay.
